# Test results: PubChem BioAssay (Tox21)
# Results filed as inconclusive are left out. The source made the active and inactive calls. Calls follow the shape of the dose curve; as a rule, active = well fitted cell-killing curve with a large enough effect in the repeat runs; inconclusive = weak or mixed curves; inactive = flat fitted curve, though single readings scatter.
# Assay: qHTS assay to identify small molecule antagonists of the TGF-beta/Smad signaling pathway - cell viability counter screen (AID 1346824); also: nearly all actives have a fitted effect of over 50% in size
# Details: SBE-bla HEK293T viability, CellTiter-Glo luminescence; series mostly up to 76.8 µM; viability change, negative = cytotoxic: at the top concentration
# Source text: U.S. Tox21 Program National Center for Advancing Translational Sciences [NCATS] NIH Chemical Genomics Center [NCGC] U.S. Environmental Protection Agency [EPA] National Institutes of Environmental Health Sciences [NIEHS] National Toxicology Program [NTP] U.S. Food and Drug Administration [FDA] Tox21 Assay Overview: Transforming growth factor beta (TGF-beta) superfamily consists of a large number of structurally related dimeric proteins that act as hormones or local mediators in regulating a wide range of biological functions. This superfamily includes TGF-betas themselves, the bone morphogenetic proteins (BMPs) and the activins. These ligands induce oligomerization of serine/threonine receptor kinases and phosphorylate the cytoplasmic signaling molecules of Smad protein family. CellSensor SBE-bla HEK 293T cell line (Life Technologies, Carlsbad, CA), responsive to TGF-beta was used to screen Tox21 10K compound library for identification of agonists/antagonists of the Smad signaling pathway. This cell line contains a beta-lactamase reporter gene under control of the Smad binding element (SBE) stably integrated into HEK 293T cells. Also cytotoxicity of the compounds was tested in parallel by measuring the cell viability using CellTiter-Glo assay system in the same wells.
# Tox21 Assay Protocol Summary: SBE-bla HEK 293T cells were dispensed at 4,000/well in 5 uL of assay medium into black wall/clear-bottom 1536-well plates using a Multidrop Combi (ThermoFisher Scientific, Waltham, MA) dispenser. After the assay plates were incubated at 37 C and 5% CO2 for an overnight, 23 nL of compounds dissolved in DMSO, positive controls or DMSO only was transferred to the assay plate by a Pintool station (Kalypsys, San Diego, CA). Compound transfer was followed by the addition of 1 uL of 0.25 ng/mL TGF-beta1 or assay buffer using two separate tips of Flying Reagent Dispenser (FRD, Aurora Discovery, San Diego, CA). The assay plates were incubated at 37 C and 5% CO2 for 5 hr. One uL of LiveBLAzer B/G FRET substrate (Life Technologies) was added using a Flying Reagent Dispenser (FRD, Aurora Discovery, San Diego, CA) and the plates were incubated at room temperature for 2 hr. Fluorescence intensity (405 nm excitation, 460 nm and 530 nm emissions) was measured using an Envision plate reader (PerkinElmer, Shelton, CT). For cytotoxicity read, 4 uL of CellTiter-Glo reagent (Promega Corporation, Madison, WI) was added to each well of the assay plates using FRD. After 30 min incubation at room temperature, the luminescence intensity was measured using ViewLux plate reader (PerkinElmer).
# % is scaled to controls: 0 for no effect and ±100 for the full control effect.
SMILES,outcome,"viability change, negative = cytotoxic"
COc1cc(OC)c(C(=O)CCCN2CCCC2)c(OC)c1,inactive,
CSc1ccc(Cl)cc1,inactive,
O=C(OCC1CCC2OC2C1)C1CCC2OC2C1 (stereo not given),inactive,
O=S(=O)(O)c1ccc(N=Nc2c(O)ccc3cc(S(=O)(=O)O)ccc23)cc1,inactive,
c1ccc(Oc2ccccc2)cc1,inactive,
CCCCCCCO,inactive,
CC(C)(Oc1ccc(CCNC(=O)c2ccc(Cl)cc2)cc1)C(=O)O,inactive,
COCCOC(=O)c1ccccc1C(=O)OCCOC,inactive,
Clc1ccccn1,inactive,
CCOC(=O)n1ccn(C)c1=S,inactive,
Nc1ccc(Cl)c(N)c1,inactive,
CCNc1ccccc1,inactive,
CN(C)c1ccc(O)c2c1C[C@H]1C[C@H]3[C@H](N(C)C)C(=O)C(C(N)=O)=C(O)[C@@]3(O)C(=O)C1=C2O,inactive,
COc1ccc(N)c(C)c1,inactive,
CC(=O)OCCOC(C)=O,inactive,
CCCCCCO,inactive,
Nc1nc(N)nc(-c2ccccc2)n1,inactive,
Brc1ccc(Br)c(Br)c1,inactive,
CC1(C)NC(=O)NC1=O,inactive,
C=CC(=O)OCCC(=O)O,inactive,

SMILES,outcome,"viability change, negative = cytotoxic"
COc1ccc([N+](=O)[O-])cc1N,inactive,
CNC(=S)N(C)C,inactive,
C=C(C)C(=O)OCC(C)C,inactive,
CCOC(=O)c1ccc(N)cc1,inactive,
CCCCOC(=O)c1ccc(N)cc1,inactive,
O=C(O)CCCCCCCCC(=O)O,inactive,
COc1ccc(OC)cc1,inactive,
C=CC[N+](C)(C)CC=C,inactive,
N[C@H](Cc1c[nH]c2ccccc12)C(=O)O,inactive,
OCc1ccccc1,inactive,
CCO[Si](CCC#N)(OCC)OCC,inactive,
CNC(=O)Oc1ccc2c(c1)[C@]1(C)CCN(C)[C@@H]1N2C,inactive,
CCCCCCCCCCN,inactive,
CCCCCCCCCCCCCCCCO,inactive,
NCCCCCCN,inactive,
OCc1cccc(Oc2ccccc2)c1,inactive,
CC(C)CCCCCCCOC(=O)CCCCC(=O)OCCCCCCCC(C)C,,-1.08% (inactive)
CCCCCC(=O)O,inactive,
COc1ccc(CCC(C)=O)cc1,inactive,
COc1ccc(C)cc1N,inactive,
